Assay outcomes from PubChem.
Shown are actives, neighbours in structure and some others; about 2.1% of the full set was active somewhere.
aSyn rescue: rescues yeast growth from alpha-synuclein toxicity. Yeast expressing alpha-synuclein, growth rescue, BacTiter-Glo, 24 h. Potency, µM (series often up to 46.1 µM), most hits filed as activators. actives 0.14% (n = 370,000). AID 652106; further: nearly all actives have a fitted effect of over 65% in size
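Screening used galactose-induced yeast with toxic alpha-synuclein levels, exposed to compound for 24 hr at 30 deg C. Cell growth, read with BacTiter-Glo luminescence, gave the measured signal.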
FUS yeast rescue: rescues growth of FUS-expressing yeast | AID 1347120 | S. cerevisiae FUS-expressing, growth rescue, OD600, 24 h | actives 0.24% (n = 390,000) | Potency, µM (top dose mostly 76.6 µM), hits mostly activators; further: nearly all actives have a fitted effect of over 55% in size
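Toxicity suppression screen in FUS-yeast. Cells induced with 2% galactose, starting OD 0.005, treated 24hr at 30C with compounds at multiple final concentrations; growth by OD600.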
Abeta yeast res: restores growth of yeast expressing A-beta42 peptide | yeast expressing A-beta42, growth rescue, OD600, 48 h; response scale: 0% DMSO, 100% iron-clioquinol control | Potency, µM (doses to about 46.1 µM), actives largely listed as activators | actives 0.063% (n = 410,000) | AID 1347071; further: nearly all actives have a fitted effect of over 55% in size
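Yeast growth medium received pinned compounds, then yeast cells expressing toxic A-beta were added; plates incubated at 30 C for 48 hr. Growth read as absorbance at 600 nm, normalized to DMSO and equimolar FeCl3 plus clioquinol controls.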
TSG101-PTAP inh: blocks PTAP/TSG101 interaction to inhibit HIV-1 budding; Q99816; Fluorescence polarization, FITC-PTAP peptide / Tsg101 binding; Potency, µM (top dose mostly 115 µM), hits mostly inhibitors; 340,000 tested, under 10 active; AID 493005; active means well fitted inhibition curve with a large enough effect in the main read-out, with a control signal flat, not every such curve was filed as active; inconclusive means small, poorly fitted or top-dose-only effect, or effect the other way, or a change in a side signal; inactive means no such curve, though single readings can be large or run the other way
Target sequence (Q99816 whole entry, looked up): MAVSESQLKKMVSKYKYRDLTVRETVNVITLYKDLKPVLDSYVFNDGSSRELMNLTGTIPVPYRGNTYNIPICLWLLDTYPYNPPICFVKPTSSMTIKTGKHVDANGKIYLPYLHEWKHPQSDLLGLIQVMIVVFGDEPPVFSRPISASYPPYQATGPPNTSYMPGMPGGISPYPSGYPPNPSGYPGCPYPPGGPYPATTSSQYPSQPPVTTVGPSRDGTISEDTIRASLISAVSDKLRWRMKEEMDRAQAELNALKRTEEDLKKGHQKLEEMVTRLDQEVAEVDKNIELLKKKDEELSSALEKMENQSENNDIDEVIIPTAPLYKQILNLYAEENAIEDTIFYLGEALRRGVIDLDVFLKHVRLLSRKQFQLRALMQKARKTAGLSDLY
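Compounds were pin-transferred onto Tsg101 binding domain (10 uM final) in HEPES pH 7.5 buffer, then FITC-PTAP peptide was added at 50 nM final. After 20 min at RT, polarization reported peptide displacement across a qHTS concentration series.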
TDP-43 yeast inh: inhibitors of TDP-43 toxicity in yeast; TDP-43 expressing yeast growth rescue, BacTiter-Glo, 24 h; Potency, µM (titrated, usually from 46.1 µM), actives largely listed as activators; actives 1.8% (n = 410,000); further: nearly all actives have a fitted effect of over 50% in size
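Cell-based yeast growth screen: TDP-43 expression induced in galactose, inoculum OD600=0.02 after raffinose pregrowth to mid-log. Read-out BacTiter-Glo luminescence at 24 hr, 30 deg C; inhibition of toxicity seen as signal increase.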
Large screens that a line does not name were inactive. Unless noted, the call rests on the fitted dose curve; in most records, active means well fitted curve in the direction sought with a large enough effect; inconclusive means small, poorly fitted or top-dose-only effect, or another doubt; inactive means no such curve, though single readings can be large; an effect the other way counts as inactive or inconclusive.

Cc1cccc2c1-c1sc(C(=O)NCc3ccc(Cl)cc3)cc1CO2	none (no result: aSyn rescue, TSG101-PTAP inh)
Cc1ccc(N(C)C(=O)C2CCN(S(=O)(=O)c3c(C)noc3/C=C/c3c(C)cc(C)cc3C)CC2)cc1	none (no result: aSyn rescue, TSG101-PTAP inh)
COC(=O)[C@]12C[C@H](CC(=O)NCCc3ccccc3OC)C(=O)N(CCC3=CCCCC3)C1=C[C@H](C1CCCC1)O[C@@H]2C	none (no result: aSyn rescue, Abeta yeast res, TSG101-PTAP inh, TDP-43 yeast inh)
COc1cc(NC(=O)C(Cc2ccccc2)n2cccc2)cc(OC)c1 (centres undefined)	TDP-43 yeast inh 20µM
COc1ccc(-c2cc(C(=O)N3CCCc4ccccc43)no2)cc1OC	FUS yeast rescue inconclusive, TDP-43 yeast inh 16µM
O=C(C1CCC(=O)N(C2CCCCCC2)C1)N1CCN(c2ccccc2Cl)CC1 (centres undefined)	FUS yeast rescue inconclusive, TDP-43 yeast inh 35µM (no result: Abeta yeast res)
NC(=O)C1CCN(c2nc(-c3ccc4c(c3)OCCCO4)cs2)CC1	FUS yeast rescue 25µM (no result: aSyn rescue, Abeta yeast res, TSG101-PTAP inh, TDP-43 yeast inh)
O=C(c1cc(C2CC2)nn1-c1ccccc1)N1CCN(c2ccccc2O)CC1	FUS yeast rescue inconclusive, TDP-43 yeast inh 17.8µM
O=C(NCc1ccc(Cl)cc1)c1csc(-c2cccnc2)n1	TDP-43 yeast inh 15.8µM
COC(=O)[C@]12C[C@H](CC(=O)N3CCCC3)C(=O)N(CCc3ccc(OC)c(OC)c3)C1=C[C@H](COCc1ccccc1)O[C@@H]2C	none (no result: aSyn rescue, Abeta yeast res, TSG101-PTAP inh, TDP-43 yeast inh)
O=C(Nc1cccc(-c2nc3ncccc3o2)c1)c1ccccc1	TDP-43 yeast inh 16µM
CCN(CC)S(=O)(=O)c1nnc(NC(=O)c2ccc(Br)cc2)s1	none (no result: aSyn rescue, TSG101-PTAP inh)
COCCNc1nc(-c2ccc(Cl)cc2C)c2sccc2n1	TDP-43 yeast inh 22.4µM (no result: TSG101-PTAP inh)
CCc1nnc2c(NCc3ccccc3OC)nc3ccccc3n12	none (no result: aSyn rescue, TSG101-PTAP inh)
O=C1CC(C(=O)N2CCN(Cc3ccccc3)CC2)CN1Cc1ccccc1 (centres undefined)	none
Cc1ccc(-c2noc(/C=C/c3ccccc3)n2)cc1	none
CCN1C(=O)[C@H]2[C@@H](c3ccc(-c4ccc(Cl)c(Cl)c4)cc3)N3CCCC[C@@]3(C(=O)OC)[C@H]2C1=O	aSyn rescue inconclusive
Cc1cccc(C)c1OCC(=O)NCC1COc2ccccc2O1 (centres undefined)	TDP-43 yeast inh 15.8µM
CC(C)(C)c1ccc(S(=O)(=O)NC(=O)C2(C)CCN2C(=O)c2cccc3ccccc23)cc1 (centres undefined)	TDP-43 yeast inh 20µM (no result: TSG101-PTAP inh)
COCC(=O)N(C)[C@H]1C[C@H]2c3[nH]c4cccc(-c5cccc(F)c5)c4c3CCN2C(=O)[C@H]1[C@H](C)O	none (no result: aSyn rescue, Abeta yeast res, TSG101-PTAP inh, TDP-43 yeast inh)
Cc1ccc(C)n1-c1ccc(-c2ccnc(N)n2)cc1	TDP-43 yeast inh 31.6µM
COc1ccccc1C/C(N)=N/OC(=O)c1ccco1	TDP-43 yeast inh 10µM
O=S(=O)(NCCOc1ccccc1F)c1cccc(Br)c1	Abeta yeast res inconclusive, TDP-43 yeast inh 12.6µM
Cc1ccc(S(=O)(=O)N2CN(Cc3ccco3)c3nc4ccccc4nc32)cc1C	none
Cn1nc(-c2ccc(Cl)cc2)c2cc(C(=O)NCC3CCCO3)sc21 (centres undefined)	aSyn rescue inconclusive, TDP-43 yeast inh 22.4µM
O=C1NC(=O)/C(=C/c2cc3c(cc2Br)OCO3)S1	none
CCOC(=O)N1CCN(Cc2nc3cc(NC(=O)C(C)C)ccc3n2C(C)C)CC1	none (no result: aSyn rescue, TSG101-PTAP inh)
